Laboratory results published in PubChem BioAssay AID2662 (National Center for Advancing Translational Sciences (NCATS), 2010).
Hit rate of the full screen: of about 290,000 compounds, about 110 (0.038%) were called active. Not shown: some 3% with an inconclusive outcome. Calls follow the shape of the dose curve; as a rule, active = well fitted inhibition curve with a large enough effect in the polarisation, with a control signal flat (not every such curve was filed as active); inconclusive = small, poorly fitted or top-dose-only effect, or effect the other way, or a change in a side signal; inactive = no such curve, though single readings can be large or run the other way; the % refers to the polarisation. The sample as a whole holds a higher share of actives than the screen did.

What follows are molecules tested against Histone-lysine N-methyltransferase 2A (Homo sapiens) (UniProt Q03164) (assay: qHTS Fluorescence Polarization Assay for Inhibitors of MLL CXXC domain - DNA interaction). Details: MLL-CXXC / FITC-HOXA9 DNA fluorescence polarization; series mostly up to 115 µM.
Source text: NIH Chemical Genomics Center [NCGC] NIH Molecular Libraries Probe Production centers Network [MLPCN] MLPCN Grant: DA027717-01A1 Assay Submitter (PI): John Bushweller NCGC Assay Overview: The MLL (Mixed Lineage Luekemia) gene is involved in chromosomal translocation that results in either acute lymphoid leukemia (ALL) or acute myeloid leukemia (AML). Chromasomal translocation of MLL gene is responsible for the fusion of N-terminal MLL to more than 60 different partner genes in frame. Many of the MLL partner genes contain transcription activation domains or function as transcriptional activators. Despite the heterogeneity of fusion partners, the N-terminus of MLL fusion proteins always consists of the N-terminal menin binding motif and the CXXC domain. The MLL-CXXC domain specifically recognizes unmethylated CpG sequences of the HOX-A gene. Disruption of the MLL-CXXC and HOX-A gene interaction leads to down regulation of HOX-A gene expression and may potentially reverse leukemogenesis. We have miniaturized and optimized an in-vitro assay to screen for inhibitors of the MLL-CXXC domain and HOX-A DNA interaction, which could have utility in MLL fusion leukemias.
The affinity purified MLL-CXXC domain, unlabeled HOX-A9 DNA strand, fluorescein (FLSN) labeled HOX-A9 DNA strand were kindly supplied by the laboratory of Dr. John Bushweller, University of Virginia. All reagents were stored in single use aliquots at -80C. Assay Reagents: Assay buffer: 50 mM TRIS-HCl pH 7.5, 50 mM NaCl, 1 mM DTT. Add 0.05% BSA prior to reaction setup. Assay Procedure: 1.Dispense 1 ul of a 7 uM MLL-CXXC solution prepared in assay buffer into column 1-48. 2.Transfer 23 nl of compounds and unlabeled HOX-A9 per well. 3.Incubate for 5 minutes at ambient. 4.Dispense 1ul of a 50 nM FLSN-HOX-A9 solution prepared in assay buffer into columns 1-48 5.Centrifuge for 30 seconds at 1000 RPM. 6.Incubate for 30 minutes at ambient. 7.Read using the Envision reader fluorescent polarization protocol.
Potency is read from the fitted curve at half-maximal effect.

Sequence of Histone-lysine N-methyltransferase 2A (Homo sapiens) (Q03164 whole entry, looked up, the tested form may be a part): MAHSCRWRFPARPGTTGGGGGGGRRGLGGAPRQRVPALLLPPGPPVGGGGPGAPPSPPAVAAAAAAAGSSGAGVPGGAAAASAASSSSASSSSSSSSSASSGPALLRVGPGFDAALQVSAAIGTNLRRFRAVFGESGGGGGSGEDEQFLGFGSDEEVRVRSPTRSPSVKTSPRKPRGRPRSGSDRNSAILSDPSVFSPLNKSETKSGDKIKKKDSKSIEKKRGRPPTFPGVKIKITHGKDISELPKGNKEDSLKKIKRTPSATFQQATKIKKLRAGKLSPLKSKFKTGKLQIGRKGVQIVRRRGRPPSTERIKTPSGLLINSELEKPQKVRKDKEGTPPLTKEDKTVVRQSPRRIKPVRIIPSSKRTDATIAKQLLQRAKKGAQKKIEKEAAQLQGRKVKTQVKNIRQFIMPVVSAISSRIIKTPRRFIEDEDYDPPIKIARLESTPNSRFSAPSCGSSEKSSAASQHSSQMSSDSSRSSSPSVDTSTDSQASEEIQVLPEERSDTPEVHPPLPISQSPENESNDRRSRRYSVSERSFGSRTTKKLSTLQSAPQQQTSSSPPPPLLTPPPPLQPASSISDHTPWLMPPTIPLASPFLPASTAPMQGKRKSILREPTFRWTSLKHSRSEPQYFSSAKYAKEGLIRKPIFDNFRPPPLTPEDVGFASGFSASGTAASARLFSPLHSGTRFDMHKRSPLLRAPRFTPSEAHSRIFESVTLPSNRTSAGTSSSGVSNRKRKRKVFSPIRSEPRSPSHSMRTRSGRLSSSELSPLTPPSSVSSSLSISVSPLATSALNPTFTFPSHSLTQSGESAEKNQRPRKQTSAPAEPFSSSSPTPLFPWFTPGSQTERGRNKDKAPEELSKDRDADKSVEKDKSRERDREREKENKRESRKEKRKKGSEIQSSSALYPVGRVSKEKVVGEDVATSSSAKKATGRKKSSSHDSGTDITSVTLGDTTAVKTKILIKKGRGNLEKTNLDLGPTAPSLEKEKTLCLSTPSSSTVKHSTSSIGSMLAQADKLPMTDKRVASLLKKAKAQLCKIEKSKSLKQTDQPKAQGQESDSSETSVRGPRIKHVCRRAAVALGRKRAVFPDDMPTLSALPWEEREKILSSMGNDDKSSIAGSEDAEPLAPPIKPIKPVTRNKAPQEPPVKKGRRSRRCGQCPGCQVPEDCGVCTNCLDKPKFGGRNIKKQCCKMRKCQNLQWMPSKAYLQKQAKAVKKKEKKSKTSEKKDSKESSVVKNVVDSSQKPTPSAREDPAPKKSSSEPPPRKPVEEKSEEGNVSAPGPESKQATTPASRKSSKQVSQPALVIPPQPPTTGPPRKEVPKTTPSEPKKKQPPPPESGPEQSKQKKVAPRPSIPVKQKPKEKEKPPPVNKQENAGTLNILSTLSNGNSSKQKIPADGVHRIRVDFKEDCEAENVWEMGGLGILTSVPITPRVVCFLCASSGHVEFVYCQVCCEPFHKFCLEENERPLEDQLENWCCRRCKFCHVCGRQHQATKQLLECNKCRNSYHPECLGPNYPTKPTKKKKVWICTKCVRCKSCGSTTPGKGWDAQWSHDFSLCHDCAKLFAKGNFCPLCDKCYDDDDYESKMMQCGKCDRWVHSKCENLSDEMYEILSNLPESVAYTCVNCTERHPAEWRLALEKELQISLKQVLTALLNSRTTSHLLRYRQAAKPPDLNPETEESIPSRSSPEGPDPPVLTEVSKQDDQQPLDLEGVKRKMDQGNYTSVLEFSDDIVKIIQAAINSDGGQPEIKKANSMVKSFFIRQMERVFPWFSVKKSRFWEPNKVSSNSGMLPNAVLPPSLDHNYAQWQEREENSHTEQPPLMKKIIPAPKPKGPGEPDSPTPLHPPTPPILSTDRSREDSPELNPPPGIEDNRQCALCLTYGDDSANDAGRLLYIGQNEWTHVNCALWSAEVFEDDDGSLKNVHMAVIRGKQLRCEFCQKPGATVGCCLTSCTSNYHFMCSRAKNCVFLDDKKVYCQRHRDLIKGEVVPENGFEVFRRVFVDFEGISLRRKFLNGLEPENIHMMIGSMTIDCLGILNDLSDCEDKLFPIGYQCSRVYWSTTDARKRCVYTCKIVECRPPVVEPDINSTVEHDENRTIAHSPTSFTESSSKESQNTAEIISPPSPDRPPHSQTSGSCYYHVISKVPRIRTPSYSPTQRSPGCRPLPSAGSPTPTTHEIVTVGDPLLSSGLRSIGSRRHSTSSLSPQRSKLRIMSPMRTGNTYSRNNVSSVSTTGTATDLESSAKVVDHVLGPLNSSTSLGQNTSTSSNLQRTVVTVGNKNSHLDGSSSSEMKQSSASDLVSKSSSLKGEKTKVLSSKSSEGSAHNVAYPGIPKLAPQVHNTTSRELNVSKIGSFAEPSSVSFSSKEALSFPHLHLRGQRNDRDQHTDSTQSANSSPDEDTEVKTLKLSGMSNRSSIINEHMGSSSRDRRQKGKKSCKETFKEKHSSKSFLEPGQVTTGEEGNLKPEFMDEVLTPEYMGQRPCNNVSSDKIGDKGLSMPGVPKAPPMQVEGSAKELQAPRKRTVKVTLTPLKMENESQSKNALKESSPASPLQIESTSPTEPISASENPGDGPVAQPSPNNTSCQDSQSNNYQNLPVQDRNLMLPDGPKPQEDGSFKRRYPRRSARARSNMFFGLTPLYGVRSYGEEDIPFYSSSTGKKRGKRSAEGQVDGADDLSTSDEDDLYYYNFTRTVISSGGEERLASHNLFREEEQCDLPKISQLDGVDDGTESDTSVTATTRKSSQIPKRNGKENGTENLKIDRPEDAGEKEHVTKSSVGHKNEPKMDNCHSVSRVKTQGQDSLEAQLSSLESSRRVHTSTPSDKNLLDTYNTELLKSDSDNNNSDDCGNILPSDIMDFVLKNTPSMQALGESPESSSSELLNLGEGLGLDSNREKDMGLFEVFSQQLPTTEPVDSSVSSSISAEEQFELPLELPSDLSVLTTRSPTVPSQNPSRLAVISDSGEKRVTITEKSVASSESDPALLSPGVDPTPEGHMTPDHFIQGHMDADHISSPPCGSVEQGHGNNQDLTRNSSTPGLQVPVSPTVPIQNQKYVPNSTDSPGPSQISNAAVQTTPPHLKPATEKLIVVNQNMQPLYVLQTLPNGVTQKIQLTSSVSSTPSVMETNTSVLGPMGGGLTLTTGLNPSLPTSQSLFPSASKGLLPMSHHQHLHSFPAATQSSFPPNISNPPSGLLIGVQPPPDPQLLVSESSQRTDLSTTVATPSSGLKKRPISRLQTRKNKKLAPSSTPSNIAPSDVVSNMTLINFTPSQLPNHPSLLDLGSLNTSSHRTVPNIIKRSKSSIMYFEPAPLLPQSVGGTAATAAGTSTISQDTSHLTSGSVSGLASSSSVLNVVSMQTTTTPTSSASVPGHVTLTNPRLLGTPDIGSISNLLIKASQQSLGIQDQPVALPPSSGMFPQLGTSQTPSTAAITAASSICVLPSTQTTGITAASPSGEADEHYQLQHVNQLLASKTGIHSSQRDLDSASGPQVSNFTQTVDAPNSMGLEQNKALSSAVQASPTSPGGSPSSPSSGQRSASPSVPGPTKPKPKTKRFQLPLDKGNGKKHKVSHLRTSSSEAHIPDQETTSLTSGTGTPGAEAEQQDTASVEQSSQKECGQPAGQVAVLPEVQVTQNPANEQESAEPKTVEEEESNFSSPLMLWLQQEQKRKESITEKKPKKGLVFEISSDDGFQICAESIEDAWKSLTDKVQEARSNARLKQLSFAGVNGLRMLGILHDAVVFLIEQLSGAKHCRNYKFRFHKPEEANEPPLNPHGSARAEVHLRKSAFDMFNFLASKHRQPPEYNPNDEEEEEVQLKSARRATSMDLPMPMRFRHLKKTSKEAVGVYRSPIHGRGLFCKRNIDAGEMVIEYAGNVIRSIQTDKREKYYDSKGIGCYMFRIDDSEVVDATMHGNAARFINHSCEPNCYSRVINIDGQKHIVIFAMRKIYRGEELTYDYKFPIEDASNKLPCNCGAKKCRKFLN

Potency, inactive:
CCCNC(=O)c1cnc(-c2ccccc2)nc1-c1ccccc1
O=S(=O)(c1ccc(Br)c2ccccc12)N1CCOCC1
NNC(=O)CSc1nnc(-c2ccccc2)n1-c1ccccc1
CCOc1ccc2nc(N(CCCN(C)C)C(=O)c3ccc(C(=O)c4ccccc4)cc3)sc2c1
O=C(NCCN1CCOC1=O)C1CCC(=O)N(CCc2ccc(Cl)cc2)C1 (stereo not given)
C[C@H](NC(=O)C1CCN(S(=O)(=O)c2ccccc2)CC1)C(=O)NCc1ccccc1
Cc1cc(C)nc(N/N=C/c2c(CO)cnc(C)c2O)n1
O=C(Nc1cccc(C(F)(F)F)c1)c1cc(Br)cc(Br)c1O
COc1ccc(CNc2cc(C)cc(C)c2)cc1OC
Cc1cccc(-c2noc(CCC(=O)NC3CCCC3)n2)c1
Cc1cnc(C(=O)Oc2cccc(Cl)c2Cl)cn1
Cc1ccc(CNC(=O)C(=O)c2cn(CC(=O)N3CCCC3)c3ccccc23)cc1
NC(=O)C(=O)N/N=C/c1ccc([N+](=O)[O-])o1
COc1ccccc1OCC(=O)Nc1c2c(nn1-c1ccc(F)cc1)CS(=O)(=O)C2
Cc1nn(C)c(Cl)c1CN1CCC(Oc2ccc(C(=O)N3CCCC3)cc2)CC1
CC(=O)Nc1ccc(C(=O)N(C2=NC(C)CS2)c2ccc(Cl)cc2)cc1 (stereo not given)
CCCNC(=O)c1ccc(N2CCC3(CC2)CC(c2ccc(Cl)cc2)=NO3)c([N+](=O)[O-])c1
CCN(CC(=O)Nc1ccc2c(c1)OCO2)S(=O)(=O)c1ccccc1
Cc1ccc(S(=O)(=O)c2nc(-c3cccs3)oc2NCc2cccnc2)cc1
CC(=O)c1nn(-c2cccc(C(F)(F)F)c2)c(=O)[nH]c1=O
Cc1cccc(S(=O)(=O)N2CN(CC3CCCO3)c3nc4ccccc4nc32)c1 (stereo not given)
COCCN1CCN(C(=O)c2cc(COc3ccc(F)cc3Cl)on2)CC1
COc1cc(CN2CCCC(C(=O)c3ccc(SC)cc3)C2)cc(Cl)c1O (stereo not given)
O=C(NCc1ccncc1)C(=O)NCC1OCCN1S(=O)(=O)c1ccc(Br)cc1 (stereo not given)
Cc1ccc(/C=C2/SC(=S)N(CCC(=O)NCCCN3CCOCC3)C2=O)cc1
Cc1c(CNCCc2ccccc2)c(C(=O)O)c(C)n1-c1ccccc1
COc1ccc(CCNS(=O)(=O)c2cn(C)nc2C)cc1
COCCCN1C(=O)C(=O)/C(=C(/O)c2ccc(S(=O)(=O)N3CCOCC3)cc2)C1c1ccc(F)cc1 (stereo not given)
Cc1ccc(C(=O)N2CC(=O)Nc3ccc(F)cc3C2c2ccc(F)cc2)cc1 (stereo not given)
O=C(NCCCn1ccnc1)c1cc(Br)c(Br)s1
Cn1c(N2CCOCC2)c(C=O)c2ccccc21
O=c1c2cc([N+](=O)[O-])ccc2nc2n1CCC2
CCN1C(=S)N[C@@H](CCc2ccccc2)[C@H](C(=O)OC)[C@H]1C
O=C(NC1CCN(S(=O)(=O)c2ccc(F)cc2)CC1)c1ccccc1
Cc1cccc(C)c1-n1c(C)cc(/C=C2\C(=O)NN(c3ccccc3)C2=O)c1C
O=C(NCCCn1ccnc1)c1cc2c(s1)CCCC2
CCOC(=O)C1CCN(S(=O)(=O)c2ccc3c(c2)N(C)C(=O)CC(=O)N3C)CC1
Cc1cccc(CN2CCC(n3nccc3NC(=O)c3ccccc3C)CC2)n1
CCCCc1nc2cc(C(=O)NCCc3cnn(C)c3)ccc2o1
Cc1cccc(-n2ncc(Cl)c(Cl)c2=O)c1
Cc1ccc(NC(=O)CSc2cccc3cccnc23)c(C)c1
CCOC(=O)Cn1c(O)c(N=NC(=O)CNC(=O)Cc2ccccc2)c2ccccc21
CC(=O)c1c(C)n(-c2ccc(C)cc2)c2ccc(O)cc12
CCN1C(=NCC(C)C)N[C@@H](CCc2ccccc2)[C@H](C(=O)NCC(C)C)[C@H]1C
COC(=O)c1ccccc1NC(=O)C1(S(=O)(=O)c2ccc(Cl)cc2)CC1
COc1cc(/C=C2/C(=O)NN(c3cccc(Cl)c3)C2=O)cc(Br)c1O
O=C(NCc1ccncc1)C1CCN(C(=O)c2cccc(Cl)c2)CC1
COc1ccc2nc(C)cc(Nc3cccc(C(=O)O)c3)c2c1
CC(C(=O)Nc1ccc(O)c(C(=O)O)c1)N1C(=O)/C(=C/c2cccs2)SC1=S (stereo not given)
COc1ccc(C)cc1Nc1nc(C)nc2c1oc1ccccc12
Cc1cc(=O)oc2c3c(cc(OCC(=O)N[C@H](C(=O)O)c4ccccc4)c12)OC(C)(C)CC3
O=C(O)C(c1ccccc1)N1C(=O)/C(=C\c2ccc(-c3cccc(Cl)c3)o2)SC1=S (stereo not given)
CC(=O)Nc1cccc(Nc2nc(-c3cccs3)nc3ccccc23)c1
Cc1cn([C@H]2CC(F)[C@@H](CO)O2)c(=O)[nH]c1=O (stereo not given in full)
C#CCOc1ccc(/C=C2/C(=O)NN(c3ccccc3)C2=O)cc1OC
Cc1ccc(S(=O)(=O)N/N=C(\c2ccccc2)C2CC2)cc1
Cc1cccn2c(=O)c3cc(C(=O)NCCN4CCOCC4)c(=N)n(Cc4cccnc4)c3nc12
O=C(CNC(=O)[C@@H]1Cc2ccccc2CN1)NC1CCCCC1
O=C1CCC(C(=O)N2CCN(c3ccccc3Cl)CC2)CN1CC1CCCCC1 (stereo not given)
COc1ccc(C)cc1N(C(=O)Cn1nnc(-c2ccc(C)o2)n1)C(C(=O)NC1CCCC1)c1ccncc1 (stereo not given)
COC(=O)c1ccc(CNC(=O)C2CCC(=O)N(Cc3cccc(F)c3)C2)cc1 (stereo not given)
NC(=O)C1CCN(C(=O)/C(=C/c2ccco2)NC(=O)c2ccccc2)CC1

Potency, active:
CCOC(=O)/C(N=Nc1cc(C(=O)O)cc(C(=O)O)c1)=C(\O)CCl 25.1 µM
O=C1NN(c2ccccc2)C(=O)/C1=C/c1ccc(-c2cccc(C(=O)O)c2)o1 20 µM
COc1cc(/C=C2/C(=O)NN(c3ccc(F)cc3)C2=O)cc([N+](=O)[O-])c1O 20 µM
